This is part of a sample that, as a whole, favours compounds with a hit. Of some 83,000 tested, about 20% had one in any assay.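 Values shown are percent growth following 48 h exposure of cells in 96-well plates to a single concentration of compound; below 10 was considered active.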 The source made the active and inactive calls.
System: MDA-MB-468 breast
Assay: NCI-60 one-dose screen, 48 h (100 = growth as untreated, 0 = no growth, -100 = all killed)
Conditions: 10 µM unless noted

Structure (SMILES) | growth
CC(C)[C@@H]1NC(=O)[C@]2(C)CSC(=N2)c2csc(n2)CNC(=O)C[C@@H](/C=C/CCS)OC1=O | 30% (inactive)
CC[C@H](C)[C@H](NC(=O)C12C3C4C1C1C2C3C41NC(C)=O)C(=O)N(C)[C@H](C[C@@H](OC(C)=O)c1nc(C(=O)N[C@@H](Cc2ccccc2)C[C@H](C)C(=O)OC)cs1)C(C)C (stereo partly drawn) | 11.5% (inactive)
CC[C@H](C)[C@H](NC(=O)C12CC(NC(C)=O)(C1)C2)C(=O)N(C)[C@H](C[C@@H](OC(C)=O)c1nc(C(=O)N[C@@H](Cc2ccccc2)C[C@H](C)C(=O)OC)cs1)C(C)C | 5.12% (active)

— PubChem BioAssay (NCI)
